# Compound activity from PubChem.
# This is a sample that favours compounds with a hit; in the whole collection about 10% have one here.
# GPT2 inh: GPT2 alanine aminotransferase inhibition | AID 1671188 | actives 0.25% (n = 100,000) | Recombinant GPT2, coupled pyruvate oxidase/HRP Amplex Red fluorescence | Q8TD30 | Potency, µM (doses to about 57.7 µM), most hits filed as inhibitors; note: nearly all actives have a fitted effect of over 60% in size
# Target sequence (Q8TD30 whole entry, looked up): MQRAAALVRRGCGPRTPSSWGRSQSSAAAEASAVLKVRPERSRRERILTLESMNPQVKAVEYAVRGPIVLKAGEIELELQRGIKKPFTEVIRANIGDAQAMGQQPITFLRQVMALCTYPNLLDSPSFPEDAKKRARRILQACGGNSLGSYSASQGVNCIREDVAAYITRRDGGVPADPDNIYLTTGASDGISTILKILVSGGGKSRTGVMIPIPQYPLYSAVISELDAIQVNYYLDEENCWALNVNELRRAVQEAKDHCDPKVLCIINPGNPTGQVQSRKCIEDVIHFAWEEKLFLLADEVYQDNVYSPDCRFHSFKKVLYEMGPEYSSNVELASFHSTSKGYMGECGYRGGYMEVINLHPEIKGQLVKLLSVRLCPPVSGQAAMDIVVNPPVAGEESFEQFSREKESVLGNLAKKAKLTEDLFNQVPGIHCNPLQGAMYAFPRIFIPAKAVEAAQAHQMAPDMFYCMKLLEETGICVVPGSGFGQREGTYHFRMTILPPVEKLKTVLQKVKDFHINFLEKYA
#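 Inhibition is scored from Amplex Red fluorescence generated when pyruvate oxidase and HRP act on pyruvate released by GPT2. Reactions contain 10ng/uL enzyme, 250uM a-KG and 2mM L-alanine and run 30 min at room temperature.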
# Luciferase inh: blocks purified firefly luciferase enzyme activity | AID 1347043 | P08659 | purified P. pyralis luciferase, luminescence, biochemical | Potency, µM (highest dose often 115 µM), actives largely listed as inhibitors | actives 2.5% (n = 76,000); note: nearly all actives have a fitted effect of over 65% in size
#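 Luminescence read by CCD imager after adding enzyme (10nM final) to wells holding compound, titrated in qHTS. Substrates 10uM each D-luciferin and ATP; buffer 50mM Tris acetate pH 7.5, 10mM Mg acetate, Tween-20, BSA.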
# HEK293 tox: kills HEK 293 cells; HEK 293 viability, ATP luminescence (CellTiter-Glo), 48-72 h; Potency, µM (titrated, usually from 115 µM), actives largely listed as inhibitors; actives 6.6% (n = 94,000); note: nearly all actives have a fitted effect of over 60% in size
#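 Viability of HEK 293 cells, plated at 250 cells/well, was judged by cellular ATP after compound treatment for 48 or 72 hr. Luminescence was imaged 10 min after CellTiter-Glo addition at room temperature.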
# NIH3T3 tox: kills NIH 3T3 cells | NIH 3T3 viability, CellTiter-Glo ATP luminescence, 48-72 h | Potency, µM (doses to about 96.7 µM), actives largely listed as inhibitors | actives 4.3% (n = 94,000) | AID 1345082; note: nearly all actives have a fitted effect of over 55% in size
#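 Cells were seeded at 400 per well, treated with pin-transferred compound, and kept 48 or 72 hr at 37 °C before CellTiter-Glo addition and luminescence imaging of cellular ATP.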
# hNpr1 antagonist: antagonists of human natriuretic peptide receptor Npr1. HEK293 hNpr1 GloSensor cGMP, ANP-stimulated luminescence. Potency, µM (top dose mostly 46.3 µM), usual class: inhibitors. actives 1.6% (n = 76,000); calls by dose curve; note: nearly all actives have a fitted effect of over 60% in size
#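 Compound pre-incubated 30 min at room temperature on GloSensor-loaded HEK293 cells stably carrying hNpr1 and the pGS-40F cGMP biosensor. Stimulation uses hNppA at 0.1 nM final; luminescence is taken at baseline and 20 min post-agonist.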
# Numbers stand for hits; - = inactive; ? = inconclusive; . = not tested or not shown; [ ] = another dose, or the depositor's remark. Unless noted, calls come from the whole dose curve; as a rule, active = well fitted curve in the direction sought with a large enough effect; inconclusive = small, poorly fitted or top-dose-only effect, or another doubt; inactive = no such curve, though single readings can be large; an effect the other way counts as inactive or inconclusive.
SMILES,GPT2 inh,Luciferase inh,HEK293 tox,NIH3T3 tox,hNpr1 antagonist
CCOC(=O)[C@H]1C[C@]2(CCCCN(CCOC)C2=O)N(C(C)=O)[C@H]1c1ccco1,.,.,32µM,?,.
COc1ccc(-c2cnc3[nH]cc(CC(=O)Nc4ccncc4)c3c2)cc1,-,-,?,32µM,?
Cc1nc2c(c(-c3ccc(O)cc3)n1)CN(Cc1ccc(OC(F)(F)F)cc1)CCC2,-,-,35.5µM,?,?
COc1ccccc1CNC(=O)c1cc2n(n1)CC(c1ccc(Cl)cc1)OC2 (centres undefined),-,-,40µM,?,?
COC(=O)[C@@H]1Cc2c([nH]c3ccccc23)[C@H]2C[C@@H](N3CCOCC3)C[C@@H](c3ccccc3)N21,-,-,?,?,-
COc1ccc(F)cc1-c1ccc(CN2CCCCC2C(=O)N2CCCN(C(C)=O)CC2)cc1 (centres undefined),.,.,44.7µM,-,.
Cn1ccc(NC(=O)C2(C)CCCc3cnc(NCc4ccccc4)nc32)n1 (centres undefined),-,-,?,45µM,-
CCS(=O)(=O)CC(=O)N1CCn2nc(C(=O)Nc3ccccc3)cc2C1,-[11.5 µM],-,?,-,-
COCC(=O)N[C@H]1C[C@@H](Cc2cc(-c3ccc(OC)cc3)on2)C1(C)C,?,?,35µM,56µM,-
COc1ccc(C(=O)N2CCc3nc(-c4ccccc4)nc(-c4ccc(OC)cc4)c3C2)cc1,-,-,?,-,-
O=C(NCC(F)(F)F)c1nc2cccnc2n(Cc2ccccc2)c1=O,-,.,-,-,.
COCCCn1c(=O)c(C(=O)NCCCc2ccccc2)nc2cccnc21,-,.,-,-,.
COc1cccc(-c2ccc(C(=O)NCCNC(=O)c3ccc4c(c3)OCO4)cc2)c1,.,.,79µM,-,.
CC(C)(O)CCc1cccc(C(=O)NCCNc2cccnc2)c1,?,-,31.6µM,?,-
Cc1noc(C2CC3(CCN(C(=O)CC(C)C)CC3)CN2C)n1 (centres undefined),-,.,-,-,.
COc1cccc(O)c1CN1CCC2(CC1)Cc1ccccc1CNC2=O,-,.,-,-,.
COCCOc1cc(C)c2c(c1C)C[C@H](C(C)C(=O)NCc1cccs1)CC2 (some centres undefined),-,-,50µM,?,-
COc1ccc(CNC(=O)[C@@H]2Cc3c[nH]c4cccc(c34)[C@H](CC(C)C)N2)cc1,-,-,79µM,45µM,-
CCC1Oc2ccc(NC(=O)COc3ccccc3)cc2CN(Cc2ccc(OC)cc2)C1=O (centres undefined),-,-,?,?,-
O=C(NCc1ccc(F)c(F)c1)c1cn2cc(-c3ccc(C(F)(F)F)cc3)sc2n1,-,.,56µM,45µM,.
COc1ccc(Cn2c(=O)c(C(=O)NCc3ccccc3)nc3cccnc32)cc1,-,.,?,?,.
CCOCCNC(=O)C1CCCN(c2nccc(Nc3ccccc3F)n2)C1 (centres undefined),-,.,?,?,.
Cc1ccc(OCc2nc(C3CN(C(=O)CCCc4ccccc4)C3)no2)cc1,-,.,?,?,.
Cn1ccc2c(C(=O)NCCC(N)=O)nc(-c3ccccc3)cc21,-,-,-,100µM,-
O=C(NCCc1ccccc1)C1CCCCN1Cc1ccc(-c2ccsc2)cc1 (centres undefined),-,.,28.2µM,?,.
SMILES,GPT2 inh,Luciferase inh,HEK293 tox,NIH3T3 tox,hNpr1 antagonist
CN(C)c1nccnc1OC1CCN(C(=O)c2ccoc2)C1 (centres undefined),-,40µM,-,-,-
CN(Cc1ccccc1)C(=O)[C@@H]1Cc2nc[nH]c2CN1C(=O)CC(C)(C)CC(=O)O,-,-,-,-,-
Cc1nn(-c2ccccc2)c(Oc2ccccc2F)c1CCC(=O)N1CCSCC1,?,-,35µM,?,-
COc1ccc(N2CC(c3noc(-c4ccc(C(C)(C)C)cc4)n3)CC2=O)cc1OC (centres undefined),-,?,40µM,?,?
COc1ccc(OCc2nc(C3CN(C(=O)CCCc4ccccc4)C3)no2)cc1,-,-,?,?,?
COc1ccc(NC(=O)c2cnc3c(c2)N(C(=O)Cc2cccc(C(F)(F)F)c2)CCC3)cc1OC,-,-,?,?,-
O=C1Nc2ccccc2C12CCN(CC1CCCCC1)C2 (centres undefined),-,.,?,?,.
CC1=NS(=O)(=O)N(C)C=C1C(=O)OCc1nc(-c2ccc3c(c2)OCO3)no1,-,?,-,-,11.2µM
O=C1c2cc(N3CCOCC3)nc(-c3ccc(F)cc3)c2CN1CC1CC1,-,-,100µM,?,-
COc1ccc(C)cc1-c1cn(C)c(=O)n2cc(COc3ccc(Cl)cc3)nc12,-,-,?,?,-
CN(C)C(=O)C1CCCCN1Cc1ccc(-c2cccs2)cc1 (centres undefined),-,.,?,?,.
CN(Cc1cccnc1)C1CN(C(=O)c2cnn(C)c2)C1,-,28.2µM,-,-,-
Cc1ccc(C(=O)Nc2cccc(-c3nnc4n3CCCC4)c2)cc1,-,?,-,-,-
COc1ccc(CCNC(=O)C2CCCN(c3nccc(Nc4ccccc4F)n3)C2)cc1 (centres undefined),-,.,?,?,.
N#Cc1cccc(NC(=S)N[C@H]2CO[C@H]3[C@@H]2OC[C@@H]3n2nnnc2Oc2cccc(N3CCOCC3)c2)c1,?,-,45µM,-,-
Nc1nc2c(s1)CCN(Cc1ccc(Cl)cc1)CC2,-,.,.,.,.
Cn1ccc2c(C(=O)NCCC(N)=O)nc(-c3cccc(C(F)(F)F)c3)cc21,-,-,89µM,?,-
COc1cccc(-c2c(C(=O)NC3CCCCC3)nc3sccn23)c1,-,.,?,?,.
Cc1cc2cc(-c3c(C)noc3C)nc(NC3CC3)c2o1,-,-,?,?,-
O=C(NC1CC1)c1nc2cccnc2n(CCc2ccccc2)c1=O,-,.,56.2µM,-,.
O=C(c1ccc(C(F)(F)F)cc1)N1CCCC(C(=O)N2CCC(c3ccccc3)CC2)C1 (centres undefined),-,.,?,?,.
O=S(=O)(c1ccc(-n2cccn2)cc1)N1CCCC2(CCNC2)C1 (centres undefined),-,-,?,-,-
NC(=O)Cc1c[nH]c2ncc(-c3ccc(F)c(Cl)c3)cc12,-,-,?,?,-
CCOCCNC(=O)C1CCN(c2nccc(Nc3ccccc3OC)n2)CC1,-,.,?,?,.
COc1ccc(-c2[nH]nc3ncc(-c4cccnc4OC)nc23)c(C)c1,-,-,100µM,?,-
Cc1ccccc1NC(=O)N1CCCC(c2noc(COc3ccccc3)n2)C1 (centres undefined),-,-,?,?,-
O=S(=O)(c1ccc2c(c1)CCC2)N1CCCC1c1nncn1C1CCCC1 (centres undefined),-,.,-,-,.
O=C(Nc1cnc(-c2cccc(Cl)c2)nc1)c1nccc2ccccc12,-,-,?,?,-
Cc1ccc(-n2nc(C)c([C@@H]3C=C[C@@H](NC(=O)c4cccs4)C3)c2C)cc1Cl,-,25µM,?,?,-
